From ChEMBL document CHEMBL1857833, “Screening and optimization of specific chemical series against human African Trypanosomiasis (HAT)”
In all, about 4,400 compounds went through this assay and about 390 (8.9%) showed an effect of 50% or more. What follows is part of a selection rich in strong results, with near analogues and random picks from the rest.

test system: Trypanosoma brucei; test: DNDI: Inhibition of Human African Trypanosomiasis, SBRI 427, in vitro at 2 ug.mL-1; assay type: functional

SMILES	% inhibition
N/C(=N/O)c1cccnc1Oc1ccc2ccccc2c1	-3%
Cc1ccc(Oc2ncccc2/C(=N/O)NCC2CC2)c2c1CCC2	99%
Clc1ccccc1-c1nc(CN2CCN(C/C=C/c3ccccc3)CC2)co1	-22%
CCCN(CC1CC1)/C(=N\O)c1ccc(C)nc1Oc1ccc(OC)cc1	30%
Fc1ccc(-c2nc(CNC3CCN(Cc4ccccc4)CC3)co2)cc1	-17%
Cc1ccc(-c2nc(CNC3CCN(Cc4ccccc4)C3)co2)cc1 (stereo not given)	17%
Cc1cccc(-c2nc(CN(C)CC#N)co2)c1	4%
CCOc1ccccc1-c1nc(CN(C)C2CCN(C)CC2)co1	-1%
CC(C)(C)COc1ncccc1/C(=N/O)NCCN1CCOCC1	6%
Cc1ccc(/C(=N/O)NC2CC2)c(Oc2ccc3ccccc3c2)n1	16%
Brc1ccccc1-c1nc(CN(Cc2ccccn2)Cc2ccccn2)co1	9%
COc1cc2c(cc1OC)C(C(C)C)N(Cc1coc(-c3ccccc3Cl)n1)CC2 (stereo not given)	3%
Cc1ccc(/C(=N/O)NC2CCc3ccccc32)c(Oc2c(F)c(F)cc(F)c2F)n1 (stereo not given)	7%
C[C@H]1C(NCc2coc(-c3ccc(O)cc3)n2)C[C@@H]2C[C@H]1C2(C)C (stereo not given in full)	101%
Brc1ccc(-c2nc(CNCCN3CCOCC3)co2)cc1	-53%
CC(=O)c1ccc(N2CCN(Cc3coc(-c4ccccc4Cl)n3)CC2)cc1	-7%
CCOc1ccccc1-c1nc(CNC2CCN(Cc3ccccc3)C2)co1 (stereo not given)	6%
COc1cccc(-c2nc(Cn3nc(N)cc3C)co2)c1	18%
COCCN(/C(=N\O)c1cccnc1Oc1ccccc1F)C(C)C	5%
CCC(CC)N/C(=N\O)c1ccc(C)nc1Oc1cccc(C(C)C)c1	6%
COc1cc(C)ccc1Oc1nc(C)ccc1/C(=N/O)NCCSC	-7%
COc1cc(CN(C)Cc2coc(-c3cccc4ccccc34)n2)cc(OC)c1OC	-3%

SMILES	% inhibition
Clc1cccc(N2CCN(Cc3coc(-c4ccccc4Br)n3)CC2)c1	7%
CCc1ccc(Oc2ccc(/C(=N/O)NC(CC)CC)cn2)cc1	7%
COc1ccc(-c2nc(CN3CCCCC3)co2)cc1	4%
COc1cc(-c2nc(CNC3CCc4ccccc43)co2)cc(OC)c1OC (stereo not given)	28%
CCCN(Cc1coc(-c2cccc(F)c2)n1)C(C)CC (stereo not given)	-4%
COCCN(CCOC)Cc1coc(-c2ccc(C(C)(C)C)cc2)n1	-1%
CCN(CC)Cc1coc(-c2cccc(OC)c2)n1	11%
CCN(Cc1coc(-c2ccc(F)cc2)n1)c1ccc2c(c1)OCO2	-2%
Clc1ccc(-c2nc(Cn3cnc(-c4ccccc4)c3)co2)c(Cl)c1	7%
CC(C)(C)c1ccc(CNCc2coc(-c3cccc4ccccc34)n2)cc1	-1%
O/N=C(\NCC1CCCO1)c1cccnc1Oc1ccc(-n2cncn2)cc1 (stereo not given)	24%
O/N=C(/c1cccnc1OCc1ccccc1F)n1ccnc1	-10%
Cc1ccc(-c2nc(CNC[C@@H]3CCCO3)co2)cc1	12%
O/N=C(/c1ccnc(Oc2ccc(F)c(Cl)c2)c1)N1CCCCC1	8%
NCCc1cn(Cc2coc(-c3ccccc3F)n2)cn1	40%
Fc1cccc(-c2nc(CN(Cc3ccccn3)Cc3ccccn3)co2)c1	4%
CC(C)COc1ncccc1/C(=N/O)N1CCC(C)CC1	-1%
CC1CCC(N/C(=N\O)c2cccnc2Oc2ccccc2Cl)CC1 (stereo not given)	99%
Cc1cccc(Oc2ncccc2/C(=N/O)NCc2cccs2)c1C	3%
Cc1ccc2cccc(Oc3ccc(/C(=N/O)NC4CCCCC4)cn3)c2n1	99%
CCOc1ccccc1-c1nc(CNCCCn2ccnc2)co1	32%
O/N=C(\NCCN1CCOCC1)c1ccc(Oc2cc(Cl)ccc2Cl)nc1	34%

SMILES	% inhibition
O/N=C(\NCc1cccnc1)c1cccnc1Oc1ccc(F)cc1	2%
CCOc1ccccc1-c1nc(CN(C)C2CCCCC2)co1	13%
Cc1ccc(/C(=N/O)NCCN2CCOCC2)c(Oc2ccc3ccccc3c2)n1	15%
CSc1ccc(Oc2nc(C)ccc2/C(=N/O)NC2CCCCC2)cc1	1%
CCN(Cc1coc(-c2cccc3ccccc23)n1)c1ccc2c(c1)OCO2	29%
Cc1ccc(Oc2nc(C)ccc2/C(=N/O)NCC2CCCCC2)c(C)c1	62%
COc1cc(C)ccc1Oc1nc(C)ccc1/C(=N/O)NCC1CC1	100%
CC(C)CN/C(=N\O)c1ccc(Oc2ccc3oc4ccccc4c3c2)nc1	11%
Cc1ccc(/C(=N/O)N2CC=CC2)c(OCc2cccc(F)c2)n1	-19%
CSc1ccc(Oc2nc(C)ccc2/C(=N/O)NCC(C)C)cc1C	-14%
CN(Cc1coc(-c2ccc(Cl)cc2Cl)n1)Cc1ccco1	11%
Clc1ccccc1-c1nc(CNC(Cc2ccccc2)c2ccccc2)co1 (stereo not given)	-20%
O/N=C(\NC1CCC1)c1ccc(Oc2ccc3ccccc3c2)nc1	96%
CC(NCc1coc(-c2cccs2)n1)C1CCCCC1 (stereo not given)	-3%
CCC1CCCCN1Cc1coc(-c2cccc3ccccc23)n1 (stereo not given)	84%
COc1ccc(Oc2ncccc2/C(=N/O)NCc2ccncc2)cc1	-2%
CSc1ccc(Oc2cc(/C(=N/O)NCc3c(F)cccc3F)ccn2)cc1	19%
CC(C)N(C)Cc1coc(-c2ccccc2Cl)n1	4%
CCOc1ccccc1CN/C(=N\O)c1cccnc1Oc1ccc(C(C)C)cc1	99%
COc1ccc(N2CCN(Cc3coc(-c4ccc(F)cc4)n3)CC2)cc1	-1%
COc1ccc(CNCc2coc(-c3ccccc3Br)n2)c(OC)c1	-13%
CCOc1cccc(-c2nc(CN(CCC#N)C3CCCCC3)co2)c1	18%

SMILES	% inhibition
Cc1ccccc1-c1nc(CN2CCC(N3CCCCC3)CC2)co1	14%
O/N=C(\NC1CCCCC1)c1cccnc1Oc1c(F)cccc1F	99%
Cc1ccc(/C(=N/O)NC2CCCCC2)c(Oc2cc(Cl)ccc2Cl)n1	97%
COCC(C)N/C(=N\O)c1cccnc1OCc1ccccc1F (stereo not given)	-13%
COc1ccc(Oc2ncccc2/C(=N/O)N2CCC3CCCCC3C2)cc1 (stereo not given)	-2%
Cc1ccc(/C(=N/O)N2CCCCC2)c(Oc2ccc(-n3ccnc3)cc2)n1	12%
Cc1cc(C)cc(Oc2ccc(/C(=N/O)NC3CCCCC3)cn2)c1	99%
CC1CC(N/C(=N\O)c2cccnc2OCC(C)(C)C)CC(C)(C)C1 (stereo not given)	44%
Cc1ccc(/C(=N/O)NCc2ccncc2)c(Oc2cc(Cl)ccc2Cl)n1	-10%
Cc1ccc(-c2nc(Cn3nc(N)cc3C)co2)cc1	99%
CCC(CC)N/C(=N\O)c1ccnc(Oc2ccc(OC)cc2)c1	97%
CCc1ccc(Oc2ncccc2/C(=N/O)NCc2cccnc2)cc1	3%
O=C(c1ccco1)N1CCN(Cc2coc(-c3ccc(Cl)cc3Cl)n2)CC1	21%
Cc1ccc(Oc2ncccc2/C(=N/O)NCc2ccncc2)c2c1CCC2	8%
COC(=O)C1CCN(/C(=N\O)c2ccc(Oc3ccc(C)cc3C)nc2)CC1	11%
Cc1cccc(N2CCN(Cc3coc(-c4ccccc4F)n3)CC2)c1C	-33%
Cc1ccc(Oc2ccc(/C(=N/O)NCc3c(F)cccc3F)cn2)c(C)c1	16%
CCCN/C(=N\O)c1cccnc1Oc1ccc(C)c2c1CCC2	42%
COCC(C)N/C(=N\O)c1cccnc1Oc1ccc(C(C)C)cc1 (stereo not given)	99%
CCC(CC)N/C(=N\O)c1cccnc1Oc1ccc(C)c2c1CCC2	99%
O/N=C(/c1ccc(Oc2cccc3c2CCCC3)nc1)N1CCCCC1	31%
CCOc1ccccc1CN/C(=N\O)c1ccc(Oc2ccc(C)cc2OC)nc1	25%

SMILES	% inhibition
N/C(=N\O)c1cccnc1OCC1CCCCC1	13%
CC1CCCN1/C(=N\O)c1ccnc(Oc2ccc(Cl)cc2)c1 (stereo not given)	-11%
Cc1cccc(-c2nc(Cn3ccnc3)co2)c1	15%
COCC(C)N/C(=N\O)c1ccc(Oc2cc(Cl)ccc2Cl)nc1 (stereo not given)	23%
CCC(NCc1coc(-c2cccc3ccccc23)n1)c1ccccc1 (stereo not given)	64%
Cc1cn(Cc2coc(-c3ccc(C(C)(C)C)cc3)n2)c(C)n1	58%
Fc1ccc(-c2nc(CNC3CCc4ccccc43)co2)cc1 (stereo not given)	28%
O/N=C(\NC1CCC1)c1cccnc1Oc1ccc2c(c1)CCCC2	100%
O/N=C(/c1ccnc(Oc2cccc3c2CCCC3)c1)N1CCN(c2ccccc2)CC1	22%
CCOc1ccc(Oc2cc(/C(=N/O)NCc3ccc(OC)cc3)ccn2)cc1	-4%
CCOc1ccc(-c2nc(CNC3CCCCCC3)co2)cc1	20%
CC(C)c1ccc(N/C(=N\O)c2ccc(Oc3cccc4ccccc34)nc2)cc1	16%
O/N=C(\NC1CC1)c1cccnc1Oc1ccccc1F	78%
CSc1ccc(Oc2cc(/C(=N/O)NCc3ccncc3)ccn2)cc1	9%
O/N=C(\NCC1CCCCC1)c1cccnc1OCC(F)(F)F	0%
CC1CCCCN1CCCNCc1coc(-c2cccc3ccccc23)n1 (stereo not given)	86%
COc1ccc(OC)c(NCc2coc(-c3ccco3)n2)c1	-5%
Cc1ccc(/C(=N/O)N2Cc3ccccc3C2)c(Oc2cccc(C(C)C)c2)n1	0%
O/N=C(\NCc1cc(F)cc(F)c1)c1ccc(Oc2cccc(F)c2)nc1	42%
Cc1ccc(/C(=N/O)n2ccnc2C)c(OCC(F)(F)F)n1	21%
O/N=C(\NCc1ccccc1)c1cccnc1Oc1ccc(-n2cncn2)cc1	21%
CC(C)c1ccc(Oc2ncccc2/C(=N/O)NC2CCc3ccccc32)cc1 (stereo not given)	100%
